Results published in PubChem BioAssay AID1159580 (chemical genetic matrix, 2015).
The whole screen tested about 5,500 compounds, of which about 2,000 (36%) were called active. Another 18% or so got no clear call; they are omitted. Rule as the data show it: active = normalized growth mostly below about 0.91 (no sharp cut-off); inconclusive = no clear call, values can overlap the other calls; inactive = mostly above about 0.92. The list shows a part of the results.

Experiment: chemical genetic growth profiling, strain panel (AID 1159580);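 also: tested at 20 µM; growth read once vehicle control cultures reached saturation at 30 °C; 1 = growth at the plate median or of vehicle wells; lower values mean less growth of the strain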
Conditions: growth OD

Measured: normalized growth

CC(=O)O[C@H]1C[C@H](O[C@H]2[C@@H](O)C[C@H](O[C@H]3[C@@H](O)C[C@H](O[C@H]4CC[C@@]5(C)C(CCC6C5C[C@@H](O)[C@]5(C)[C@@H](C7=CC(=O)OC7)CC[C@]65O)C4)O[C@@H]3C)O[C@@H]2C)O[C@H](C)[C@H]1O[C@@H]1O[C@H](CO)[C@@H](O)[C@H](O)[C@H]1O (stereo not given in full)
inactive: S. cerevisiae deletion strains, locus YJR075W, strain HOC1, hits give low values 1.02 | S. cerevisiae deletion strains, locus YKL009W, strain mrt4, hits give low values 1 | S. cerevisiae deletion strains, locus YKL068W, hits give low values 1 | S. cerevisiae deletion strains, locus YKL085W, strain MDH1 (second series), hits give low values 1 | S. cerevisiae deletion strains, locus YKL085W, strain MDH1, hits give low values 1 | S. cerevisiae deletion strains, locus YKL160W, strain elf1, hits give low values 1.01 | S. cerevisiae deletion strains, locus YKL190W, strain CNB1, hits give low values 1.01 | S. cerevisiae deletion strains, locus YKR001C, strain vps1, hits give low values 1.01 | S. cerevisiae deletion strains, locus YKR026C, strain gcn3, hits give low values 0.982 | S. cerevisiae deletion strains, locus YKR091W, strain srl3, hits give low values 1 | S. cerevisiae deletion strains, locus YLL001W, strain dnm1, hits give low values 1 | S. cerevisiae deletion strains, locus YLL026W, hits give low values 0.999 | S. cerevisiae deletion strains, locus YLL041C, strain sdh2, hits give low values 1 | S. cerevisiae deletion strains, locus YLR027C, strain aat2, hits give low values 1 | S. cerevisiae deletion strains, locus YLR039C, strain RIC1, hits give low values 1.05 | S. cerevisiae deletion strains, locus YLR058C, strain SHM2, hits give low values 1.02 | S. cerevisiae deletion strains, locus YLR102C, strain apc9, hits give low values 0.978 | S. cerevisiae deletion strains, locus YLR113W, strain HOG1, hits give low values 0.977 | S. cerevisiae deletion strains, locus YLR221C, strain rsa3, hits give low values 1 | S. cerevisiae deletion strains, locus YLR258W, strain gsy2, hits give low values 0.994 | S. cerevisiae deletion strains, locus YLR262C, strain YPT6 (second series), hits give low values 0.999 | S. cerevisiae deletion strains, locus YLR262C, strain YPT6, hits give low values 1.04 | S. cerevisiae deletion strains, locus YLR268W, strain sec22, hits give low values 1 | S. cerevisiae deletion strains, locus YLR320W, strain mms22, hits give low values 0.999 | S. cerevisiae deletion strains, locus YLR330W, strain CHS5, hits give low values 1.01 | S. cerevisiae deletion strains, locus YLR342W, strain FKS1 (second series), hits give low values 1.02 | S. cerevisiae deletion strains, locus YLR342W, strain FKS1, hits give low values 1 | S. cerevisiae deletion strains, locus YLR357W, strain rsc2, hits give low values 0.993 | S. cerevisiae deletion strains, locus YLR370C, strain arc18, hits give low values 0.994 | S. cerevisiae deletion strains, locus YLR371W, strain rom2, hits give low values 0.975 | S. cerevisiae deletion strains, locus YLR384C, strain iki3, hits give low values 0.988 | S. cerevisiae deletion strains, locus YLR418C, strain cdc73, hits give low values 1.05 | S. cerevisiae deletion strains, locus YML016C, strain PPZ1, hits give low values 1.01 | S. cerevisiae deletion strains, locus YML032C, strain rad52, hits give low values 0.991 | S. cerevisiae deletion strains, locus YML120C, strain ndi1, hits give low values 0.992 | S. cerevisiae deletion strains, locus YML124C, strain tub3, hits give low values 0.992 | S. cerevisiae deletion strains, locus YMR058W, strain fet3, hits give low values 1 | S. cerevisiae deletion strains, locus YMR078C, strain ctf18, hits give low values 0.984 | S. cerevisiae deletion strains, locus YMR125W, strain sto1, hits give low values 0.979 | S. cerevisiae deletion strains, locus YMR129W, hits give low values 0.991 | S. cerevisiae deletion strains, locus YMR205C, strain PFK2, hits give low values 0.974 | S. cerevisiae deletion strains, locus YMR223W, strain ubp8, hits give low values 0.997 | S. cerevisiae deletion strains, locus YMR231W, strain pep5, hits give low values 0.989 | S. cerevisiae deletion strains, locus YMR263W, strain SAP30, hits give low values 1.01 | S. cerevisiae deletion strains, locus YMR307W, strain GAS1, hits give low values 1.07 | S. cerevisiae deletion strains, locus YNL067W, strain RPL9B, hits give low values 1 | S. cerevisiae deletion strains, locus YNL071W, strain lat1, hits give low values 0.999 | S. cerevisiae deletion strains, locus YNL183C, strain NPR1, hits give low values 0.922 | S. cerevisiae deletion strains, locus YNL209W, strain ssb2, hits give low values 0.999 | S. cerevisiae deletion strains, locus YNL233W, strain BNI4, hits give low values 1.01 | S. cerevisiae deletion strains, locus YNL248C, strain rpa49, hits give low values 0.998 | S. cerevisiae deletion strains, locus YNL250W, strain rad50, hits give low values 1.01 | S. cerevisiae deletion strains, locus YNL271C, strain bni1, hits give low values 1.01 | S. cerevisiae deletion strains, locus YNL298W, strain CLA4, hits give low values 1 | S. cerevisiae deletion strains, locus YNL307C, strain MCK1, hits give low values 0.991 | S. cerevisiae deletion strains, locus YNL322C, strain KRE1 (second series), hits give low values 0.993 | S. cerevisiae deletion strains, locus YNL322C, strain KRE1, hits give low values 1.01 | S. cerevisiae deletion strains, locus YNR049C, strain mso1, hits give low values 0.992 | S. cerevisiae deletion strains, locus YNR052C, strain pop2, hits give low values 0.994 | S. cerevisiae deletion strains, locus YOL006C, strain TOP1, hits give low values 1.03 | S. cerevisiae deletion strains, locus YOL012C, strain htz1 0.846 | S. cerevisiae deletion strains, locus YOL147C, strain pex11, hits give low values 0.988 | S. cerevisiae deletion strains, locus YOR001W, strain rrp6, hits give low values 1.01 | S. cerevisiae deletion strains, locus YOR061W, strain CKA2, hits give low values 1.01 | S. cerevisiae deletion strains, locus YOR069W, strain VPS5, hits give low values 1.01 | S. cerevisiae deletion strains, locus YOR070C, strain gyp1, hits give low values 0.999 | S. cerevisiae deletion strains, locus YOR080W, strain dia2, hits give low values 0.999 | S. cerevisiae deletion strains, locus YOR083W, strain WHI5, hits give low values 1 | S. cerevisiae deletion strains, locus YOR106W, strain vam3, hits give low values 1.01 | S. cerevisiae deletion strains, locus YOR136W, strain idh2, hits give low values 1 | S. cerevisiae deletion strains, locus YOR144C, strain elg1, hits give low values 1 | S. cerevisiae deletion strains, locus YOR184W, strain ser1, hits give low values 1.02 | S. cerevisiae deletion strains, locus YOR231W, strain MKK1, hits give low values 0.983 | S. cerevisiae deletion strains, locus YOR265W, strain rbl2, hits give low values 1 | S. cerevisiae deletion strains, locus YOR270C, strain vph1, hits give low values 0.946 | S. cerevisiae deletion strains, locus YOR290C, strain snf2, hits give low values 1.02 | S. cerevisiae deletion strains, locus YOR316C, strain cot1, hits give low values 0.982 | S. cerevisiae deletion strains, locus YPL051W, strain arl3, hits give low values 1 | S. cerevisiae deletion strains, locus YPL055C, strain LGE1, hits give low values 0.997 | S. cerevisiae deletion strains, locus YPL078C, strain atp4, hits give low values 1.02 | S. cerevisiae deletion strains, locus YPL106C, strain sse1, hits give low values 1 | S. cerevisiae deletion strains, locus YPL240C, strain hsp82, hits give low values 0.999 | S. cerevisiae deletion strains, locus YPL241C, strain CIN2, hits give low values 1.01 | S. cerevisiae deletion strains, locus YPL256C, strain CLN2, hits give low values 0.994 | S. cerevisiae deletion strains, locus YPR119W, strain clb2, hits give low values 0.981 | S. cerevisiae deletion strains, locus YPR141C, strain kar3, hits give low values 1.01 | S. cerevisiae deletion strains, locus YPR163C, strain tif3, hits give low values 0.99 | S. cerevisiae deletion strains, locus YPR167C, strain met16, hits give low values 1.01 | S. cerevisiae deletion strains, strain wtn01, hits give low values 1.01 | S. cerevisiae strains, strain wild type, hits give low values 1.01
